Measurements as given in PubChem BioAssay.

Assay: probe aNog binding to arrayed compounds – biochemical, biotinylated probe, 635/667 nm fluorescence, primary screen (AID 1115);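 further: probe is biotinylated aNog protein used at 0.15 µg/mL for 1 h at 4 C; z-score combines 667 nm fluorescence of each spot with its signal to noise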
Conditions: small-molecule microarray, higher = more signal

Row | Structure (SMILES) | composite z-score
1 | COCCOC(=O)N1C(=O)[C@@]2(c3cc(C#CCC(C(=O)OC)C(=O)OC)ccc31)[C@H](C(=O)N1CCCCCCC1)[C@H]1C(=O)O[C@H](c3ccccc3)[C@H](c3ccccc3)N1[C@@H]2c1ccc(OCCO)cc1 | 3.01
2 | C=C(CCCC)/C(=C/C[C@H](OC(C)=O)c1ccc(CO)o1)c1cnc2ccccc2c1 | -0.28
3 | [N-]=[N+]=NCc1ccccc1[C@@H]1OC(c2ccc(OCCCO)cc2)=N[C@]1(Cc1ccccc1)C(=O)N1CCCCC1 | 0.733
4 | C=CCNC(=O)[C@@H]1[C@H]2C(=O)O[C@H](c3ccccc3)[C@H](c3ccccc3)N2[C@H](c2ccc(OCCO)cc2)[C@@]12C(=O)Nc1ccccc12 | -0.543
5 | O=C1OCCC=C[C@H]2OC34C=CCN(Cc5ccccc5)C(=O)[C@H]3N(CCCCCO)C(=O)[C@@H]4C12 (stereo not given in full) | -0.177
6 | COc1ccccc1CN1C(=O)c2ccccc2[C@@H](C(=O)NCCN2CCOCC2)[C@@H]1c1ccc(CO)cc1 | -0.232
7 | CN1CCC(CCCO)=CC1c1ccc(CN2CCCC2)cc1 (stereo not given) | 0.215
8 | COCCOC(=O)N1C(=O)[C@@]2(c3cc(C#CCCO)ccc31)[C@H](c1ccc(O)cc1)N1[C@H](c3ccccc3)[C@H](c3ccccc3)OC(=O)[C@H]1[C@@H]2C(N)=O | 0.0157
9 | C[C@]1(C(=O)NCc2ccccc2)c2ccccc2C(=O)N(Cc2ccc(OC(F)(F)F)cc2)[C@H]1c1ccc(CO)cc1 | -0.381
10 | COc1ccc([Si](C)(C)[C@@H]2[C@@H](CCn3cc([C@H](O)c4ccccc4)nn3)O[C@]3(C(=O)N(Cc4ccc(N5C(=O)c6cccc7cccc5c67)cc4)c4ccccc43)[C@H]2C)cc1 | -0.131
11 | [N-]=[N+]=NCc1ccccc1C[C@@]1(C(=O)NCC(O)CO)N=C(c2ccc(OCCCO)cc2)O[C@@H]1c1ccccc1CN=[N+]=[N-] (stereo not given in full) | 2.29
12 | C=CC[C@@H](OC(=O)Nc1ccc(OC)cc1)c1ccc(O)c2ccccc12 | -0.139
13 | CCOC(=O)C[C@H]1[C@H](OC(=O)c2ccccc2-c2ccccc2)[C@@H](NC(=O)c2ccc3ccccc3c2)c2cc(OCCCO)ccc2N1C(=O)c1ccc2ccccc2n1 | -0.364
14 | N#Cc1ccc(NN2C(C(O)c3ccc([N+](=O)[O-])cc3)C=CC3C(=O)N(c4ccccc4)C(=O)C32)cc1 (stereo not given) | 1.18
15 | [N-]=[N+]=NCc1ccccc1[C@@H]1OC(c2ccc(OCCCO)cc2)=N[C@]1(Cc1ccccc1N=[N+]=[N-])C(=O)NCc1ccccc1 | -0.447
16 | CCOC(=O)C[C@H]1[C@H](OC(=O)c2ccc(-c3ccccc3)cc2)[C@@H](NC(=O)c2ccc3ccccc3c2)c2cc(OCCCO)ccc2N1C(=O)Cc1ccc(OC)cc1 | -0.0209
17 | CC(C)NC(=O)[C@@H]1c2ccccc2C(=O)N(Cc2ccccc2Cl)[C@H]1c1ccc(CO)cc1 | 0.139
18 | CCCCC(CC)C(O)C1C=CC2C(=O)N(c3ccccc3)C(=O)C2N1Nc1ccccc1 (stereo not given) | -0.259

Row | Structure (SMILES) | composite z-score
19 | CC(C)C[C@@H]1NC(=O)[C@H]2C[C@@H](C(=O)NCCCCCNC(=O)CS)[C@@H](c3cccc(OCCO)c3)N2C1=O | -0.0428
20 | CCC[C@@H]1C=C(C(=O)O)[C@H](c2ccc(C)cc2)N1S(=O)(=O)c1ccc(C)cc1 | 0.582
21 | [N-]=[N+]=NCc1ccccc1[C@H]1OC(c2ccc(OCCCO)cc2)=N[C@@]1(CCS(=O)(=O)c1ccccc1)C(=O)N1CCOCC1 | 2.25
22 | C=CC(COC(C)=O)NS(=O)(=O)c1ccc(Br)cc1 (stereo not given) | -0.149
23 | COCCOC(=O)N1C(=O)[C@@]2(c3cc(C#CCC(C(=O)OC)C(=O)OC)ccc31)[C@H](C(=O)N1CCN(c3ncccn3)CC1)[C@H]1C(=O)O[C@H](c3ccccc3)[C@H](c3ccccc3)N1[C@@H]2c1ccc(OCCO)cc1 | -0.213
24 | Cc1cc(C)c(C(O)C2C=CC3C(=O)N(c4ccccc4)C(=O)C3N2Nc2ccc(C#N)cc2)c(C)c1 (stereo not given) | 1.97
25 | Cc1ccc(S[C@]2(C(=O)NC3CC3)CC(=O)N(C3CCCCC3)[C@@H]2c2ccc(CO)cc2I)cc1 | 0.45
26 | CC(C)CNC(=O)[C@@]1(c2ccc([N+](=O)[O-])cc2)CC(=O)N(CC23CC4CC(CC(C4)C2)C3)[C@@H]1c1ccc(CO)cc1I | -0.289
27 | CC(C)c1ccc(NN2C(C(O)c3c(F)cccc3Cl)C=CC3C(=O)N(c4ccccc4)C(=O)C32)cc1 (stereo not given) | 1.94
28 | COCCOC(=O)N1C(=O)[C@@]2(c3cc(C#CCNC(N)=O)ccc31)[C@H](c1ccc(O)cc1)N1[C@H](c3ccccc3)[C@H](c3ccccc3)OC(=O)[C@H]1[C@@H]2C(=O)Nc1nc2ccccc2s1 | 0.167
29 | [N-]=[N+]=Nc1ccccc1[C@H]1OC(c2ccc(OCCCO)cc2)=N[C@@]1(CCS(=O)(=O)c1ccccc1)C(=O)O | 1.01
30 | CC=CC(O)C1C=CC2C(=O)N(c3ccccc3)C(=O)C2N1Nc1ccc(C(C)C)cc1 (stereo not given) | 1.65
31 | COc1cccc(C(=O)O[C@H]2CC[C@]3(C)C4=C(CCC3C2(C)C)[C@]2(C)CC[C@H]([C@H](C)CCCC(C)C)[C@@]2(C)CC4)c1 (stereo not given in full) | -0.0689
32 | CC(=O)NCCCC[C@@H]1NC(=O)[C@H]2C[C@@H](C(=O)NCCCCCC[N+](C)(C)C)[C@@H](c3cccc(OCCO)c3)N2C1=O | 0.019
33 | CC(C)c1ccc(NN2C(C(O)c3cccc(O)c3)C=CC3C(=O)N(c4ccccc4)C(=O)C32)cc1 (stereo not given) | 1.78
34 | O=C(CS)NCCCCCCNC(=O)[C@H]1C[C@H]2C(=O)N3CCC[C@H]3C(=O)N2[C@H]1c1cccc(OCCO)c1 | -0.353
35 | C=C(C(=O)CC[C@H](OC(C)=O)c1ccc(OCCO)cc1)C(C)C | -0.0965
